Composite z-score data for 36 compounds are collected here from PubChem BioAssay.

The target in the assay is Focal adhesion kinase 1 (Homo sapiens) (UniProt Q05397). The assay is described as follows: small-molecule microarray binders of FAK, primary screen, biochemical, 635/667 nm fluorescence, BSA, DTT (AID 1130).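 Note: composite of spot emission at 667 nm and signal to noise over triplicate slides.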 As to conditions: PTK2 binding, 635 nm fluorescence, higher = more signal.
Chain of Focal adhesion kinase 1 (Homo sapiens) (Q05397 whole entry, looked up): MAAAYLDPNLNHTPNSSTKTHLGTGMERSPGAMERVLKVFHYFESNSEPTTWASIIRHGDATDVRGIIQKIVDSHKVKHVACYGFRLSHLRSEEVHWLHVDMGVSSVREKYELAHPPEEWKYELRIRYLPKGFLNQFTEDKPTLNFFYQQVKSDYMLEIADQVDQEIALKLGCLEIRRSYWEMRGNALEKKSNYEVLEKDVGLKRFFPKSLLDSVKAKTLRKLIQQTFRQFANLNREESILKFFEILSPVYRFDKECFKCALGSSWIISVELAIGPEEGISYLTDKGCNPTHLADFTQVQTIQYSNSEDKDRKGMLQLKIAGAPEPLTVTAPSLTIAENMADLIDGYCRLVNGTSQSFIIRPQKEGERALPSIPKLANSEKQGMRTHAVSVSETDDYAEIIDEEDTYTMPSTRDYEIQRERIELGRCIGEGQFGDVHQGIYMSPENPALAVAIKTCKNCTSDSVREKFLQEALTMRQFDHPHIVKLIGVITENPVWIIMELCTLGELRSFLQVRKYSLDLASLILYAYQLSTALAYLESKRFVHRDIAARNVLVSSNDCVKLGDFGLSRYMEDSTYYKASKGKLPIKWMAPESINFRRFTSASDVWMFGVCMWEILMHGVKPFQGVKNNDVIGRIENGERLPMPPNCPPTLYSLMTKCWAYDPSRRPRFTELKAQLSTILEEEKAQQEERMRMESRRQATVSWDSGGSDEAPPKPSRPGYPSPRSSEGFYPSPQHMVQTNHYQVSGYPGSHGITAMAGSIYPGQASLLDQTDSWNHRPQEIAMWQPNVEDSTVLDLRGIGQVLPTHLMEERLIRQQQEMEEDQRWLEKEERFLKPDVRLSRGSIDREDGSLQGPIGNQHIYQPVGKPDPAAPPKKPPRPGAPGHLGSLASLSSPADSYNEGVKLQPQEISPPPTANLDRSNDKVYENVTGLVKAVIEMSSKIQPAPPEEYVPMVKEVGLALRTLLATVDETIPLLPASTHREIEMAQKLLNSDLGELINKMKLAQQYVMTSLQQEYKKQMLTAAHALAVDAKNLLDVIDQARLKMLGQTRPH
Turning to `CC(CCN1CCCc2nc(C)c(C)cc21)=NOC(C)CN1CCCCc2nc(C)c(C)cc21` (stereo unspecified), the composite z-score turned out to be 0.687.

`CCN1C(=O)[C@@H]2[C@H]3C(=CC[C@@H]2C1=O)C1(OCCCO1)[C@H]1O[C@H]1[C@H]3O` showed a composite z-score of 0.162. Then `Cc1ccc(S(=O)(=O)N[C@@H]2COC(=O)[C@@H](C)COC(=O)CC=C[C@H]2C)cc1`, with -0.033; and `COC(=O)C1=C(C)N(Cc2ccccc2)[C@]23O[C@](C(=O)OC)(C(=O)N2[C@@H]1c1ccccc1)C(C(=O)OC)=C3C(=O)OC`, with 0.0309. `CC(C)CON=C1C[C@@H](O)[C@@H](O)[C@@H]2[C@@H]3C(=O)N(c4ccc(F)cc4F)C(=O)[C@@H]3CC[C@H]12`: the composite z-score is 0.436. Then `CCOC(=O)CCN1C(=O)[C@H]2[C@H]3[C@H](O)[C@H](O)CC(=NOCC(C)C)[C@H]3CC[C@H]2C1=O`, with -0.0454; and `CC(C)=CCCC(C)=CCON=C1C[C@@H](O)[C@@H](O)[C@@H]2[C@@H]3C(=O)N(C(C)(C)C)C(=O)[C@@H]3CC[C@H]12`, with -0.0868; and `C[C@H]1CC[C@H]2C(=O)O[C@H](COc3ccc(C(C)(C)C)cc3)CN2[C@@H]1c1ccc(Br)cc1`, with 0.189. The value for `COC(=O)CC=C[C@@H](C)[C@@H](C=NO[C@@H]1O[C@H](COC(C)=O)[C@@H](OC(C)=O)[C@H](OC(C)=O)[C@H]1OC(C)=O)NS(=O)(=O)c1ccc(C)cc1` was 0.14. Then `CCOC(=O)[C@H](CC(C)C)NC(=O)CCC1CC(OC(=O)NCc2cccc3ccccc23)CC2(CCCC(COC(=O)NCc3ccncc3)O2)O1` (stereo partly specified), with 0.0121; and `CC(CCN1CCCc2nc(C)c(C)cc21)=NO[C@@H](C)c1cc(-c2c(C)cc(C)cc2C)no1`, with 0.514; and `O=C1[C@H]2[C@H]3[C@H](O)[C@H](O)CC(=NO[C@@H]4O[C@H](CO)[C@@H](O)[C@H](O)[C@H]4O)[C@H]3CC[C@H]2C(=O)N1c1cccc(Oc2ccccc2)c1`, with 0.199. Compound `CCOC(=O)NN=C1C[C@@H](O)[C@@H](O)[C@@H]2[C@@H]3C(=O)N(c4ccc(F)cc4F)C(=O)[C@@H]3CC[C@@H]12` yielded a composite z-score of 0.252. The value for `C[C@H]1CC[C@H]2C(=O)OC(CO)CN2[C@@H]1c1ccc(Br)cc1` (stereo partly specified) was -0.442. Then `Cn1c(=O)n2n(c1=O)[C@H]1[C@H](O)[C@@H]3O[C@@H]3C(=NOCc3ccccc3)[C@H]1CC2`, with 0.13; and `O=c1n(-c2ccccc2)c(=O)n2n1CC[C@@H]1C(=NOCc3ccccc3)[C@H]3O[C@H]3[C@@H](O)[C@@H]12`, with 0.0844; and `C[C@@H]1CC[C@H]2C(=O)O[C@@H](Cc3ccccc3)CN2[C@H]1c1ccc(Br)cc1`, with 0.217.

For `CO[C@H]1COC(=O)[C@@H](C)COC(=O)[C@H](C)NC(=O)CC=C[C@H]1C`, the composite z-score was -0.113. Then `CO[C@H]1COC(=O)CC=C[C@H](C)[C@@H](OC)COC(=O)[C@@H](C)COC(=O)CC=C[C@@H]1C`, with -0.111. Then `COC(=O)CC=C[C@@H](C)[C@@H](C=NOCC[C@@H]1C=C[C@H](OC(C)=O)[C@@H](COC(C)=O)O1)NS(=O)(=O)c1ccc(C)cc1`, with 0.15. The value for `CCOC(=O)CCN1C(=O)[C@H]2[C@H]3[C@H](O)[C@H](O)CC(=NNC(=O)OCc4ccccc4)[C@@H]3CC[C@H]2C1=O` was 0.538; that for `CC(C)=CCCC(C)=CCON=C1C[C@@H](O)[C@@H](O)[C@@H]2[C@@H]3C(=O)N(Cc4ccccc4)C(=O)[C@@H]3CC[C@@H]12` was -0.0506. As to `C[C@@H](ON=C1[C@H]2CCn3c(=O)n(-c4ccccc4)c(=O)n3[C@H]2[C@H](O)[C@@H]2O[C@H]12)c1cn([C@@H]2COC[C@H]2O)nn1`, the composite z-score came out at 0.0584.

In turn, `COc1cc(O)c(C(=O)C=Cc2ccc3c(c2)OCO3)c(OC)c1` displayed a composite z-score of 0.0276. The value for `COC(=O)CC=C[C@@H](C)[C@@H](C=NO[C@H](C)c1cn([C@H](CO)Cc2ccccc2)nn1)NS(=O)(=O)c1ccc(C)cc1` was 0.608; that for `COc1ccc(O[C@H]2C=C[C@@H](c3ccccc3)O[C@@H]2COC(=O)CCC(C)=NO[C@@H]2O[C@H](COC(C)=O)[C@@H](OC(C)=O)[C@H](OC(C)=O)[C@H]2OC(C)=O)cc1` was -0.234.

Turning to `CCOC(=O)NN=C1C[C@@H](O)[C@@H](O)[C@@H]2[C@@H]3C(=O)N(Cc4ccc5c(c4)OCO5)C(=O)[C@@H]3CC[C@H]12`, the composite z-score is -0.243. The value for `CCOC(=O)[C@H](CC(C)C)NC(=O)CCC1CC(OC(=O)NCc2cccc3ccccc23)CC2(CCCC(COC(=O)NCCC(C)C)O2)O1` (stereo partly specified) was -0.394. Then `CC(C)=CCCC(C)=CCON=C1C[C@@H](O)[C@@H](O)[C@@H]2[C@@H]3C(=O)N(C[C@@H]4CCCO4)C(=O)[C@@H]3CC[C@H]12`, with 0.349. The value for `CC=CC1=C(CO)C(=O)[C@@H]2O[C@@H]2C1=O` was -0.681; that for `CO[C@H]1COC(=O)CCC[C@@H](C)[C@H](OC)COC(=O)[C@@H](C)NC(=O)CC=C[C@@H]1C` was -0.154; that for `COc1ccc(O[C@H]2C=C[C@@H](c3ccccc3)O[C@@H]2COC(=O)CCC(C)=NOC[C@@H](O)[C@H]2O[C@@H]3OC(C)(C)O[C@@H]3[C@H]2O)cc1` was 0.179. Consider `O=C(NN=C1C[C@@H](O)[C@@H](O)[C@@H]2[C@@H]3C(=O)N(Cc4ccccc4)C(=O)[C@@H]3CC[C@@H]12)OCc1ccccc1`, for which the composite z-score was -0.0741. The value for `CCOC(=O)[C@H](CC(C)C)NC(=O)CCC1CC(OC(=O)NCc2cccc3ccccc23)CC2(CCCC(COC(=O)NCCc3ccc(Cl)cc3)O2)O1` (stereo partly specified) was 0.218; that for `CO[C@@H]1C=CCC(=O)N2CCC[C@H]2C(=O)OC[C@@H](C)C(=O)OC[C@H]1C` was -0.267. Take `CC(C)CON=C1C[C@@H](O)[C@@H](O)[C@@H]2[C@@H]3C(=O)N(C4CCCCC4)C(=O)[C@@H]3CC[C@H]12`: the composite z-score came to 0.005.
